# Source: PubChem BioAssay (National Center for Advancing Translational Sciences (NCATS))
# The list is not random: actives were taken first. Their share in the collection is about 10%.
# GPT2 inh: inhibitors of human GPT2 alanine aminotransferase. Q8TD30. Recombinant GPT2, coupled pyruvate oxidase/HRP Amplex Red fluorescence. Potency, µM (series often up to 57.7 µM), without a hit: at the highest dose activity change, negative = inhibition, usual class: inhibitors. 0.25% of 100,000 active; further: on the % scale 0 is the no-effect control and ±100 the full control effect; nearly all actives have a fitted effect of over 60% in size
# Target sequence (Q8TD30 whole entry, looked up): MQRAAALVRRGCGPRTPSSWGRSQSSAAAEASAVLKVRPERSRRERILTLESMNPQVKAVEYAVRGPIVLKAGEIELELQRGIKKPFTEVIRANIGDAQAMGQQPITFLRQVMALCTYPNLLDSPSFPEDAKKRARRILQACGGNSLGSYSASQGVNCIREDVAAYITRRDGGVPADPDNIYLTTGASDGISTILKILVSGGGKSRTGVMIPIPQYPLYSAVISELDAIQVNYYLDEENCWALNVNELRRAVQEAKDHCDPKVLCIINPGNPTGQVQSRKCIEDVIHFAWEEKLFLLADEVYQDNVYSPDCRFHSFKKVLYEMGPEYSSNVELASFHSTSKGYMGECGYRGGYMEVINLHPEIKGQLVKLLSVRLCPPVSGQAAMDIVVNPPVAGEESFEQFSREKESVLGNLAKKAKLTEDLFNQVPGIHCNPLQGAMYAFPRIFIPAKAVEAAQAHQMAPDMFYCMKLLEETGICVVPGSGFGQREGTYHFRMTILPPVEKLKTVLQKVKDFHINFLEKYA
#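 Inhibition is scored from Amplex Red fluorescence generated when pyruvate oxidase and HRP act on pyruvate released by GPT2. Reactions contain 10ng/uL enzyme, 250uM a-KG and 2mM L-alanine and run 30 min at room temperature.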
# hNpr1 antagonist: blocks ANP-stimulated signaling of human Npr1 receptor. HEK293 hNpr1 GloSensor cGMP, ANP-stimulated luminescence. P16066. AID 1347048. 1.6% of 76,000 active. Potency, µM (series often up to 46.3 µM), inactives show at the top dose activity change, negative = inhibition, hits mostly inhibitors; calls by dose curve; further: on the % scale 0 is the no-effect control and ±100 the full control effect; nearly all actives have a fitted effect of over 60% in size
#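 Compound pre-incubated 30 min at room temperature on GloSensor-loaded HEK293 cells stably carrying hNpr1 and the pGS-40F cGMP biosensor. Stimulation uses hNppA at 0.1 nM final; luminescence is taken at baseline and 20 min post-agonist.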
# HEK293 tox: HEK 293 cell cytotoxicity; HEK 293 viability, ATP luminescence (CellTiter-Glo), 48-72 h; AID 1345083; Potency, µM (titrated, usually from 115 µM), for the others: top-dose activity change, negative = cytotoxicity, most hits filed as inhibitors; 6.6% of 94,000 active; further: on the % scale 0 is the no-effect control and ±100 the full control effect; nearly all actives have a fitted effect of over 60% in size
#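 Cells seeded first (HEK 293, 250 cells/well), then compound added by pintool. Incubation ran 48 or 72 hr at 37 degree Celsius. CellTiter-Glo was added and luminescence imaged after 10 min at room temperature.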
# FLuc inh-1: inhibitors of firefly (Photinus pyralis) luciferase. P08659. purified P. pyralis luciferase, luminescence, biochemical. Potency, µM (highest dose often 115 µM), actives largely listed as inhibitors. 2.5% of 76,000 active; further: on the % scale 0 is the no-effect control and ±100 the full control effect; nearly all actives have a fitted effect of over 65% in size
#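 Biochemical qHTS: compound (6-point titration) added to 10uM D-luciferin plus 10uM ATP in Tris acetate pH 7.5 buffer with Mg, Tween-20 and BSA, then purified enzyme at 10nM; light output imaged.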
# 3T3 cytotox: NIH 3T3 cell cytotoxicity; NIH 3T3 viability, CellTiter-Glo ATP luminescence, 48-72 h; 4.3% of 94,000 active; Potency, µM (titrated, usually from 96.7 µM), without a hit: top-dose activity change, negative = cytotoxicity, usual class: inhibitors; further: on the % scale 0 is the no-effect control and ±100 the full control effect; nearly all actives have a fitted effect of over 55% in size
#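 Mouse fibroblast NIH 3T3 cells, 400 per well, received compound via pintool and were incubated for 48 or 72 hr prior to CellTiter-Glo ATP luminescence measurement.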
# FLuc SDR -ATP: binders stabilizing firefly luciferase, without ATP; shares compounds with FLuc inh-1; Purified FLuc-C-HiBiT, Nano-Glo HiBiT luminescence, no ATP; Potency, µM (doses to about 32.7 µM), for the others: at the top dose activation (signal gain), usual class: activators; 7.8% of 1,300 active; further: nearly all actives have a fitted effect of over 55% in size
# FLuc SDR ATP: firefly luciferase binding stabilization, ATP added; 8.7% of 1,300 active; purified FLuc-C-HiBiT + ATP, HiBiT complementation luminescence; shares compounds with FLuc inh-1; Potency, µM (doses to about 32.7 µM), without a hit: at the top dose activation (gain of signal), most hits filed as activators;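 further: signal reports ligand binding via conformational change of the enzyme rather than luciferase catalysis; % of control where 0% means no effect; nearly all actives have a fitted effect of over 55% in size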
# FLuc inh-2: inhibitors of firefly luciferase enzymatic activity | 42% of 1,300 active | shares compounds with FLuc inh-1 | purified FLuc-C-HiBiT enzyme, luciferin luminescence | Potency, µM (doses to about 32.7 µM), for the others: at the highest dose activity change, negative = inhibition, hits mostly inhibitors; further: on the % scale 0 is the no-effect control and ±100 the full control effect; nearly all actives have a fitted effect of over 70% in size
# An asterisk follows results filed as active; i = inactive; ? = inconclusive; . = no result shown; [ ] = dose if it differs, or a comment. Unless noted, the call rests on the fitted dose curve; in most records, active means well fitted curve in the direction sought with a large enough effect; inconclusive means small, poorly fitted or top-dose-only effect, or another doubt; inactive means no such curve, though single readings can be large; an effect the other way counts as inactive or inconclusive. Potency means the concentration at half of the fitted maximal effect.
SMILES,GPT2 inh,hNpr1 antagonist,HEK293 tox,FLuc inh-1,3T3 cytotox,FLuc SDR -ATP,FLuc SDR ATP,FLuc inh-2
CC(C)N(C)Cc1nnnn1CC(=O)NCCn1ncc2ccccc2c1=O,-10%,6%,-6%,i,1%,.,.,.
COc1ccc2cc(C3CN(C(=O)c4cccc(CO)n4)CCO3)ccc2c1 (stereo not given),i,?,?,3.5µM*,-32%,23%,?,?
COc1ccc(NC(=O)Nc2cccc(-c3ccc(N4CCOCC4)nn3)c2)cc1,i,10µM*,?,1.1µM*,-21%,?,?,1.8µM*
COc1cccc(Nc2ncc3c(n2)C(C)(C(=O)NCCN2CCOCC2)CC3)c1 (stereo not given),3%[88.5 µM],-3%[70.6 µM],?,i,?,.,.,.
CC(C)OC(=O)N1CCC(Oc2ccc3c(cnn3CCC(=O)O)c2)CC1,-7%[88.5 µM],1%[70.6 µM],4%[172 µM],i,?,.,.,.
COc1cccc(C(=O)Nc2ccc(-c3nc4ccc(C)cc4s3)cc2)c1OC,.,.,.,.,.,15%,10%,-4%
O=C(Nc1ccc2oc(-c3ccccc3F)nc2c1)c1ccccc1Cl,.,.,.,.,.,20%,17%,?
Cc1cc(C(=O)NCC23CCCC=C2N(C)C(=O)CC3)n(C)n1 (stereo not given),i,1%,-1%,i,1%,.,.,.
CN(CC(O)CO)c1ccc(C(=O)N2CCC(Oc3cccnc3)CC2)cn1 (stereo not given),-7%,2%,-2%,i,-2%,.,.,.
COc1ccccc1-c1[nH]nc2ncc(-c3ccccc3)nc12,4%[88.5 µM],.,.,.,.,.,.,.
CCOc1ccc(-c2cc3c(=O)n(CCNC(=O)c4cccc(N(C)C)c4)ccn3n2)cc1,i,-28%,?,2.5µM*,-24%,29%,?,3.9µM*
Cc1ccc(NC(=O)C2CCc3nnc(CNC(=O)NC(C)(C)C)n32)cc1 (stereo not given),i,.,i,.,-7%,.,.,.
Cc1cc(C)c(CNC(=O)c2cc(-c3ccccc3)cc3c2OCCN3C)c(=O)[nH]1,5%[88.5 µM],-14%[70.6 µM],?,i,?,.,.,.
Cc1nn(-c2ccc(C(C)(C)C)cc2)c(C)c1[C@@H]1C=C[C@@H](NC(=O)CCCC(=O)O)C1,-24%[88.5 µM],-11%[70.6 µM],-24%[172 µM],22µM*,?,25%[49.3 µM],?,?
COc1ccc(-c2cc(N3CCCC(NC(=O)c4cccc(OC)c4)C3)n[nH]2)cc1 (stereo not given),?,-25%,25µM*,7.1µM*,?,18%,16%,?
CCCOC(=O)CSc1ncnc2sc3c(c12)CCC(C)C3 (stereo not given),.,.,.,.,.,16%,11%,?
Cc1ccc(C(=O)Nc2ccc3oc(-c4ccccc4C)nc3c2)cc1,.,.,.,.,.,14%,9%,-1%
CCN(CC)C(=O)N1CCOC(c2ccc3cc(OC)ccc3c2)C1 (stereo not given),5%,11µM*,?,1.6µM*,?,30%,?,5.6µM*
CCN(C(=O)Cn1cccc1-c1nc(-c2ccccc2)no1)c1cccc(C)c1,4%,-9%,?,i,?,.,.,.
CCc1cccc(NC(=O)Nc2cccc(-c3ccc(N4CCOCC4)nn3)c2)c1,4%,?,40µM*,2µM*,?,?,18%,6.2µM*
Cc1cn2nc(C(=O)NC3CCCCC3)cc2c(N2CCCC2)n1,-15%,10%,-3%,i,-7%,.,.,.
Cc1ccc(Cl)cc1N1CCN(C(=O)CCn2ccn3nc4c(c3c2=O)CCCC4)CC1,i,?,?,i,?,.,.,.
